We go through 33 compounds from PubChem BioAssay AID652016 (National Center for Advancing Translational Sciences (NCATS), 2013).

Structures are written as SMILES. Inconclusive results are not listed. A call without a number means that no potency is given here. Calls of active or inactive are those of the source. The call rests on the fitted dose curve; in most records, active means well fitted inhibition curve with a large enough effect; inconclusive means small, poorly fitted or top-dose-only effect; inactive means flat fitted curve, though single readings scatter.
Potency means the concentration at half of the fitted maximal effect.

The assay deals with Luciferin 4-monooxygenase (Photinus pyralis) (UniProt P08659). In words: qHTS Assay for Inhibitors of Firefly Luciferase from the GSK Published Protein Kinase Inhibitor Set. Particulars: purified firefly luciferase, luminescence inhibition; series mostly up to 57.5 µM. In outline: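 Enzyme-level luminescence assay: compounds titrated (about 60uM down to 300pM) into substrate buffer (10uM ATP, 10uM D-luciferin, pH 7.5 Tris acetate with Mg, Tween-20, BSA), then 10nM firefly luciferase added; read after ~5 min.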
Chain of Luciferin 4-monooxygenase (Photinus pyralis) (P08659 whole entry, looked up): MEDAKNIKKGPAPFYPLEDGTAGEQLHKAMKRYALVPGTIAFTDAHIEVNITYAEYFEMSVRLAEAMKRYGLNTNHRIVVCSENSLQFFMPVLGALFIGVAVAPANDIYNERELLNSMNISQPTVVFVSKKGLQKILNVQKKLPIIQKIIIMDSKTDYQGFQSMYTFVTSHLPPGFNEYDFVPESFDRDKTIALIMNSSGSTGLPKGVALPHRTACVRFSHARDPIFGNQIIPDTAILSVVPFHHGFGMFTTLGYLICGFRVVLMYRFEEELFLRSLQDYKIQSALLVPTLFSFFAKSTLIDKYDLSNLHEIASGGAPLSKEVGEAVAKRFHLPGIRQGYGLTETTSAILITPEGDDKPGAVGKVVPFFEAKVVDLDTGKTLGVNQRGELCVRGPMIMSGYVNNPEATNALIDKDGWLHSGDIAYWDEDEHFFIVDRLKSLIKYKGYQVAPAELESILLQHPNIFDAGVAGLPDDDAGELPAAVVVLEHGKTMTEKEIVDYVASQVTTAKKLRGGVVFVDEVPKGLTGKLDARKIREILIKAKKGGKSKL
With `COC(=O)c1ccc2c(c1)/C(=C/c1cc(Br)c(O)c(Br)c1)C(=O)N2`, the Potency is 20.6 µM (active).

Regarding `O=C1NC(=O)C(c2cccc(Cl)c2)=C1Nc1ccc(Cl)c(C(=O)O)c1`, the Potency entry is “inactive”.

As to `COc1cccc(-n2ncc3c(NN=Cc4ccc(C)cc4)ncnc32)c1`, the Potency result is “inactive”.

With `CC(=O)Nc1cccc(C#Cc2cncnc2Nc2ccc(OCc3cccc(F)c3)c(Cl)c2)c1`, the Potency entry is “inactive”.

For `Cc1ccc(C(=O)NC2CCCCC2)cc1-c1ccc(C(=O)NCC2CC2)cc1`, the Potency result was “inactive”.

Turning to `CCn1c(-c2nonc2N)nc2c(N3CCCC3)nccc21`, the Potency result is “inactive”.

Regarding `Fc1ccc(-c2cc(-c3cn[nH]c3-c3ccccn3)ccn2)cc1`, the Potency result is “inactive”.

For the compound `Clc1ccc(-c2nn3ncccc3c2-c2ccnc(Nc3ccccc3)n2)cc1`, the Potency entry is “inactive”.

Take `COc1ccc2c(-c3ccnc(Nc4cccc(OC(F)(F)F)c4)n3)cnn2n1`: the Potency result was “inactive”.

On to `ON=C1CCc2cc(-c3nc(C4CCNCC4)[nH]c3-c3ccncc3)ccc21`, for which the Potency entry is “inactive”.

Take `CCCN1CCC=C(c2ccc(Nc3nc(Nc4ccccc4C(N)=O)c4cc[nH]c4n3)c(C)c2)C1`: the Potency result was “inactive”.

On to `Nc1nc(-c2cccc(Cl)c2)c(-c2ccc3ncccc3n2)s1`, for which the Potency result was “inactive”.

As to `CCN(CC)Cc1ccc(Nc2nccc(-c3cnn4ncccc34)n2)cc1`, the Potency result was “inactive”.

As for `Cc1cc(O)cc(C)c1C=Cc1cncc(C(N)=O)c1`, the Potency entry is “inactive”.

In the case of `Nc1nccc(-c2c(-c3ccc(F)cc3)ncn2C2CCC(O)CC2)n1` (stereo not drawn), the Potency entry was “inactive”.

For `O=C1NC(=O)C(c2ccccc2Cl)=C1Nc1cccc(O)c1`, the Potency entry is “inactive”.

On to `CCn1c(-c2nonc2N)nc2cncc(C(=O)N3CCNCC3)c21`, for which the Potency entry was “inactive”.

With `COc1ccc(-c2nn3ncccc3c2-c2ccnc(Nc3ccc(F)c(F)c3)n2)cc1`, the Potency result was “inactive”.

Regarding `O=C(Nc1n[nH]c2cc(-c3ccccc3)ccc12)C1CC1`, the Potency is 18.3 µM (active).

On to `O=C(Nc1n[nH]c2nnc(-c3cccnc3)cc12)C1CC1`, for which the Potency entry is “inactive”.

`O=C(Nc1ccc(Oc2ccc3nc(NC(=O)c4ccccc4)[nH]c3c2)cc1)Nc1cc(C(F)(F)F)ccc1F`: the Potency entry is “inactive”.

As to `CCc1nn2ncccc2c1-c1ccnc(NC2CC2)n1`, the Potency result is “inactive”.

Turning to `NS(=O)(=O)c1ccc(-c2cc3ccncc3cc2OCc2ccccc2)cc1`, the Potency entry is “inactive”.

As to `CN(c1ccc(NC(=O)Nc2c(Cl)cccc2Cl)cc1)c1ccnc(Nc2cccc(CS(C)(=O)=O)c2)n1`, the Potency was 0.58 µM (active).

Turning to `COc1cccc(-c2c[nH]c3c(NN=Cc4ccncc4)ncnc23)c1`, the Potency is 5.8 µM (active).

With `NC(=O)c1ccc(-c2nc(-c3ccc4c(c3)OCO4)c(-c3ccccn3)[nH]2)cc1`, the Potency entry is “inactive”.

In the case of `Fc1ccc(-c2ncn(CCCN3CCOCC3)c2-c2ccncc2)cc1`, the Potency result was “inactive”.

Regarding `Fc1ccc(-c2ncn(C3CCNCC3)c2-c2ccnc(Oc3cccc(C(F)(F)F)c3)n2)cc1`, the Potency entry was “inactive”.

Consider `NS(=O)(=O)c1ccc(-c2ccc3c(NC(=O)C4CC4)n[nH]c3c2)cc1`, for which the Potency entry was “inactive”.

In the case of `CC(C)c1ccc2c(N=Nc3ccc(S(N)(=O)=O)cc3)c(O)[nH]c2c1`, the Potency result is “inactive”.

For the compound `COc1cccc(COc2cc(-n3cnc4ccccc43)sc2C(N)=O)c1`, the Potency entry is “inactive”.

For `FC(F)(F)c1ccc(-c2nn3ncccc3c2-c2ccnc(Nc3ccc4c(c3)OCCO4)n2)cc1`, the Potency result is “inactive”.

As for `CCn1c(-c2nonc2N)nc2ccccc21`, the Potency result was “inactive”.
